# Active and inactive are the calls of the source.
# Legend:
# [1] = tested on: PRMT1 (protein arginine N-methyltransferase 1); test: PRMT1 binders on small-molecule microarrays, primary screen, biochemical, small-molecule microarray, 635 nm fluorescence (AID 1088); details: small-molecule microarray binding, higher = more signal;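 note: binding of Prmt1 protein to compounds spotted on small-molecule microarray slides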
# [2] = yeast growth modulation, basal conditions, primary screen, YJM789 clinical isolate, OD600, 24 h (AID 1089);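 note: growth of clinical yeast isolate S. cerevisiae YJM 789 seeded 1000 cells per well; test concentration not given here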; details: S. cerevisiae YJM789 growth, higher = more signal, called active from +8 up or from −8 down
# [3] = fission yeast growth modulation, primary screen, strain 972, OD600, 24 h, no modulator (AID 1090);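 note: basal condition with compound alone and no growth modifier present; test concentration not given here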; details: S. pombe 972 growth, higher = more signal, called active from +8 up or from −8 down
# [4] = S. cerevisiae growth modulation with rapamycin, primary screen, strain BY4716, OD600, 96 h (AID 1091); details: higher = more signal, called active from +8 up or from −8 down; note: test concentration not given here
# [5] = molecular target: Torsin-1A-interacting protein 2 (Homo sapiens) (UniProt Q8NFQ8); test: LULL1 binders on small-molecule microarray, primary screen, cell lysate, human LULL1 lysate, 635/667 nm fluorescence (AID 1092); details: hLULL1 lysate binding, 635 nm fluorescence, higher = more signal;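 note: probe is lysate of COS7 cells overexpressing human LULL1; score merges per-feature 667 nm fluorescence with signal-to-noise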
# [6] = E. coli growth modulation, two-sided OD650, primary screen, E. coli filamentation project, strain DRC41, 24 h (AID 1093); details: OD650, 24 h, higher = more signal, called active from +8 up or from −8 down;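 note: MC1000 strain lacking acrAB efflux and sulA so SOS filamentation is blocked; test concentration not given here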
# [7] = small-molecule microarray binders of probe aLefty2, primary screen, biochemical, biotinylated probe, 635/667 nm fluorescence (AID 1094); details: higher = more signal;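 note: score merges spot fluorescence near 667 nm with spot signal-to-noise ratio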
# [8] = tested on: Noggin (protein binding on small-molecule microarray); test: Noggin binders on small-molecule microarray, primary screen, biochemical, 635/667 nm fluorescence (AID 1095); details: 635 nm fluorescence, higher = more signal;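 note: score merges 667 nm feature fluorescence with signal to noise over triplicate slides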
# [9] = molecular target: Neurogenic locus notch homolog protein 3 (Homo sapiens) (UniProt Q9UM47); test: NOTCH3 binders on small-molecule microarray, primary screen, biochemical, 635/667 nm fluorescence (AID 1096); details: NOTCH3 binding, 635 nm fluorescence, higher = more signal
# [10] = small-molecule microarray binders of probe aEGFR, primary screen, biochemical, biotinylated probe, 635/667 nm fluorescence (AID 1097); details: higher = more signal;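 note: probe is a biotinylated anti-EGFR antibody binding compounds printed on slides; score combines fluorescence near 667 nm and signal to noise of each spot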
# Chain of Torsin-1A-interacting protein 2 (Homo sapiens) (Q8NFQ8 whole entry, looked up): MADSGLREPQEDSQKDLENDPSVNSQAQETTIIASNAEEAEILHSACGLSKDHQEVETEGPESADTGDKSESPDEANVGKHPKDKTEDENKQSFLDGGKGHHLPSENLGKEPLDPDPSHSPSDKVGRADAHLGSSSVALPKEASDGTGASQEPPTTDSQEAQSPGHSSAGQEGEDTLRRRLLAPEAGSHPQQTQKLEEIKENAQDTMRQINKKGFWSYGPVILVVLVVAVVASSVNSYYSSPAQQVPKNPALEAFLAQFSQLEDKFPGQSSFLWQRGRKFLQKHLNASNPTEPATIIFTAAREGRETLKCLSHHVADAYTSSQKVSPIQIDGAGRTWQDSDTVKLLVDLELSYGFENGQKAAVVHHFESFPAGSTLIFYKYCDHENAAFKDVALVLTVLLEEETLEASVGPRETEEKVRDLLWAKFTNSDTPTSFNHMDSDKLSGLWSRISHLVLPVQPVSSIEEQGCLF
# Chain of Neurogenic locus notch homolog protein 3 (Homo sapiens) (Q9UM47 whole entry, looked up): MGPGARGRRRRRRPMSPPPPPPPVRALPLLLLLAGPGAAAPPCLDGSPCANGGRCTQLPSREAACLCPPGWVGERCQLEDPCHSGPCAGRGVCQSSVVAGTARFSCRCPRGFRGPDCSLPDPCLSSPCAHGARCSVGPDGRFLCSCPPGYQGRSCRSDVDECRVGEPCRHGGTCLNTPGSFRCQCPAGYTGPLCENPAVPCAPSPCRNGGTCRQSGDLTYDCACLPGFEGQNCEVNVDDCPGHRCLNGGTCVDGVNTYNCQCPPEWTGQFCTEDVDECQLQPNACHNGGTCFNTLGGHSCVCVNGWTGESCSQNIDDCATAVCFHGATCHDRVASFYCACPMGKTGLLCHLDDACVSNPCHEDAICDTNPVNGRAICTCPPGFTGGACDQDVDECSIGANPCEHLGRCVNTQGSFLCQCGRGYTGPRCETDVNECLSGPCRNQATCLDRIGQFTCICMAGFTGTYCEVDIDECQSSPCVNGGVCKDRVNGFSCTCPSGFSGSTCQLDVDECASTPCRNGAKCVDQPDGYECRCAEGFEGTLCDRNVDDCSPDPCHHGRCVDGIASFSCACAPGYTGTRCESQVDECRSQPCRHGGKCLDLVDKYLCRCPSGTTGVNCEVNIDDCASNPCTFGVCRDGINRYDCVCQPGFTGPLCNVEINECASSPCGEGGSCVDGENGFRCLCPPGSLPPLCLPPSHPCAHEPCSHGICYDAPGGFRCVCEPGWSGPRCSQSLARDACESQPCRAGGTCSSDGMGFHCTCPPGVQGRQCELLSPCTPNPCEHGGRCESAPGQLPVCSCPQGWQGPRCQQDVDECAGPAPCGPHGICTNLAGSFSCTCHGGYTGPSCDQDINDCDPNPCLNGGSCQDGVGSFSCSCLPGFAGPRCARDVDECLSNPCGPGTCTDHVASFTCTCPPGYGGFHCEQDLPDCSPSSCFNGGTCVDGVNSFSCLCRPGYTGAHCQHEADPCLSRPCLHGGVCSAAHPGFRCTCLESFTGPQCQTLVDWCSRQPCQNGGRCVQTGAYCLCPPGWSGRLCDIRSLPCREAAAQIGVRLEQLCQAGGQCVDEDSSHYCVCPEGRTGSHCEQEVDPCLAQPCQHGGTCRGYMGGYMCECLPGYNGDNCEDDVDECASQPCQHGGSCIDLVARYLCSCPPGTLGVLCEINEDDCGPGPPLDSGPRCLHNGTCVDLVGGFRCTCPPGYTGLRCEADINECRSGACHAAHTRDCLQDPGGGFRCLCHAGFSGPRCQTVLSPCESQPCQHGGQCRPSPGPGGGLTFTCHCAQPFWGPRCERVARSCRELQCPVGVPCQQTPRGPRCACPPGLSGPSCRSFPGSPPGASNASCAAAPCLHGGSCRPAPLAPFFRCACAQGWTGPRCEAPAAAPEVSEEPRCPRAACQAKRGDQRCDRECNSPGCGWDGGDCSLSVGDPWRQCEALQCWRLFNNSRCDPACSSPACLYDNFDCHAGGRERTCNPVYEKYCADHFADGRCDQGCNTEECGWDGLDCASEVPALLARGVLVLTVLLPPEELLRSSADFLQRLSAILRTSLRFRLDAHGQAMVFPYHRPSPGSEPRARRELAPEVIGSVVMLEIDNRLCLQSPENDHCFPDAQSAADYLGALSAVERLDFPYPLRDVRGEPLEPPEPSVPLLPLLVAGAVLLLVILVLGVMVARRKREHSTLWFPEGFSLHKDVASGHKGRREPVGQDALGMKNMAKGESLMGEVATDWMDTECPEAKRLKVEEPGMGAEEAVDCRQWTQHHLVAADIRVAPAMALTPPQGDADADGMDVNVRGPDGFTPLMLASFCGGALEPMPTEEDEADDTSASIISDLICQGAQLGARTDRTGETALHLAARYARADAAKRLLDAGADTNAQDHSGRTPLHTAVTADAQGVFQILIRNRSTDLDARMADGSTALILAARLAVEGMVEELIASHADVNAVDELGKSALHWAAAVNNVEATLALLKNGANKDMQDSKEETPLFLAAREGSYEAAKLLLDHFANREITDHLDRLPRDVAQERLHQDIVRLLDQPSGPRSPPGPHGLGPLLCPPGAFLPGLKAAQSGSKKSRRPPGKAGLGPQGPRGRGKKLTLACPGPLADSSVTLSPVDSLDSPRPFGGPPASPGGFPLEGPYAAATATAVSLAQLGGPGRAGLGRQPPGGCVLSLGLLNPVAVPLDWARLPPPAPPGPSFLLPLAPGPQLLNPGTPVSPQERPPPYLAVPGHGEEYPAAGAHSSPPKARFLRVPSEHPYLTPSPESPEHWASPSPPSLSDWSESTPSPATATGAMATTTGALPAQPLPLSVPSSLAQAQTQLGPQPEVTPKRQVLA
SMILES,composite z-score [1],z-score [2],z-score [3],z-score [4],composite z-score [5],z-score [6],composite z-score [7],composite z-score [8],composite z-score [9],composite z-score [10]
CN1C(=O)C2C(C1=O)C1C=C(c3ccc(CO)cc3)C2C(c2cccs2)N1C (stereo not given),-0.27,-0.208 (inactive),-2.24 (inactive),1.33 (inactive),0.989,1.24 (inactive),-0.072,-0.518,-0.133,0.637
CCCCCN1CC=CC23O[C@@H]4C=CCOC(=O)[C@@H]4[C@H]2C(=O)N(CCCCCO)[C@@H]3C1=O (stereo not given in full),0.421,-1.16 (inactive),0.249 (inactive),-1.02 (inactive),1.59,2.58 (inactive),-0.121,-0.361,0.103,-0.167
COCCOC(=O)N1C(=O)[C@@]2(c3cc(C#Cc4ccc(OC)cc4)ccc31)[C@H](c1ccc(OCCO)cc1)N1[C@H](c3ccccc3)[C@H](c3ccccc3)OC(=O)[C@H]1[C@@H]2C(=O)N1CCCCCCC1,1.49,-1.32 (inactive),-0.0066 (inactive),3.2 (inactive),3.3,0.106 (inactive),1.45,2.09,0.955,0.882
CCCCN1CC=CC23O[C@@H]4C=CCOC(=O)[C@@H]4[C@H]2C(=O)N(C(CO)C(C)C)[C@@H]3C1=O (stereo not given in full),-0.453,-0.161 (inactive),-0.325 (inactive),0.752 (inactive),-1.06,-0.505 (inactive),-0.118,-0.319,-0.743,-0.217
CN(C)CCCCNC(=O)[C@H]1C[C@H]2C(=O)NCC(=O)N2[C@H]1c1cccc(OCCO)c1,0.826,0.259 (inactive),1.06 (inactive),-0.431 (inactive),1.6,0.52 (inactive),-0.121,0.938,1.01,-0.3
C=CCC(OC(C)=O)[C@@H]1[C@@H](N(Cc2cccc3ccccc23)C(=O)c2ccc(-c3ccccc3)cc2)c2cc(OCCCO)ccc2N1C(=O)c1ccc2ccccc2n1 (stereo not given in full),0.929,-0.637 (inactive),0.651 (inactive),-0.0728 (inactive),1.01,-0.747 (inactive),0.157,0.37,0.296,-0.0271
COCCOC(=O)N1C(=O)[C@@]2(c3cc(C#CC4(O)CCCCCC4)ccc31)[C@H](C(=O)N1CCc3cc(OC)c(OC)cc3C1)[C@H]1C(=O)O[C@H](c3ccccc3)[C@H](c3ccccc3)N1[C@@H]2c1ccc(O)cc1,1.54,0.449 (inactive),-0.929 (inactive),1.7 (inactive),2.96,1.55 (inactive),-0.0699,1.44,1.05,1.04
COC(=O)[C@@]1(Cc2ccc(F)cc2)[C@H]2c3cc(C(=O)N(C)C)n(CCN4CCOCC4)c3C[C@H]2CN1C(=O)c1ccccc1,0.101,0.218 (inactive),0.323 (inactive),0.0727 (inactive),2.5,0.176 (inactive),0.246,-0.539,0.417,0.865
CCCC=C(CCC)[C@@H](NC(=O)c1ccco1)c1ccc(C(=O)OC)cc1,0.997,1.06 (inactive),0.113 (inactive),2.22 (inactive),3.52,-0.868 (inactive),0.198,0.678,1.06,-0.15
C[N+](C)(C)CCCC[C@@H]1NC(=O)[C@H]2C[C@@H](C(=O)NCCCCCNC(=O)CS)[C@@H](c3ccc(O)cc3)N2C1=O,0.808,-4.72 (inactive),-0.839 (inactive),-0.554 (inactive),1.91,1.42 (inactive),-0.134,0.212,0.58,-0.0583
N[C@@H](Cc1ccccc1)Cn1cc(C2(O)CCCCC2)nn1,-0.235,-0.692 (inactive),-0.16 (inactive),-0.522 (inactive),0.205,-1.15 (inactive),-0.128,0.112,0.293,-0.14
CCCCC(O)C1C=CC2C(=O)NC(=O)C2N1Nc1ccc(Cl)cc1Cl (stereo not given),-0.338,-25.2 (active),-8.47 (active),-1.58 (inactive),2.28,-1.55 (inactive),0.259,-0.314,0.303,-0.0232
C=CCN1C(=O)[C@]2(O[C@H](CCn3cc([C@H](O)c4ccccc4)nn3)[C@@H]([Si](C)(C)c3ccc(OC)cc3)[C@@H]2C)c2cc(N3C(=O)c4cccc5cccc3c45)ccc21,0.755,-0.055 (inactive),1.06 (inactive),1.21 (inactive),0.6,0.374 (inactive),-0.217,0.624,0.232,-0.28
CN(C)CCCNC(=O)[C@@]1(Cc2ccccc2I)c2ccccc2C(=O)N(Cc2ccccc2)[C@H]1c1ccc(CO)cc1,1.53,-0.282 (inactive),-14 (active),-2.33 (inactive),3.43,0.207 (inactive),-0.542,0.557,1.08,0.0054
COC(=O)[C@@]1(Cc2ccccc2)[C@@H]2[C@@H](CC(=O)[C@H]2CC(=O)C(=O)N(C)C)CN1C(=O)c1ccccc1,-0.476,1.02 (inactive),1.29 (inactive),0.633 (inactive),3.34,-0.2 (inactive),-0.0221,-0.505,-0.18,0.142
C=C(CCCC)C(=O)CC[C@H](OC(=O)c1cccnc1)c1ccc(CO)o1,1.55,-0.697 (inactive),-0.176 (inactive),-0.036 (inactive),2.07,-0.0138 (inactive),0,1.47,1.13,0.045
C[C@@H](OCc1ccccc1)C1NC(=O)[C@@]23C(=O)N[C@@H](Cc4ccccc4)C2[C@H](C)[C@@]2(C)O[C@H]2C3/C=C/C/C=C\CNC(=O)[C@H](Cc2ccccc2)NC1=O (stereo not given in full),0.448,-0.712 (inactive),-0.985 (inactive),-0.0389 (inactive),0.956,1.29 (inactive),-0.23,0.762,0.655,-0.0257
C[N+](C)(C)CCCCCCNC(=O)[C@@H]1C[C@@H]2C(=O)N[C@@H](Cc3ccccc3)C(=O)N2[C@@H]1c1ccc(O)cc1,1.54,-0.351 (inactive),-0.193 (inactive),-0.496 (inactive),3.06,-0.0343 (inactive),-0.183,1.46,1.04,0.0144
CO[C@H]1O[C@H](CO)[C@@H](OC(=O)Nc2ccc(C(F)(F)F)cc2)[C@H](OC(=O)Nc2ccccc2-c2ccccc2)[C@H]1OC(=O)Nc1ccccc1-c1ccccc1,1.54,1.32 (inactive),2.36 (inactive),29.9 (active),3.29,0.0918 (inactive),0.0079,1.21,1.06,0.0108
CCCCCCCCCCC(O)C1C=CC2C(=O)N(C)C(=O)C2N1N1CCCCC1 (stereo not given),-0.804,1.16 (inactive),-2.31 (inactive),2.18 (inactive),1.64,-1.6 (inactive),-0.118,-1.9,-1.14,-0.368
COC(=O)C1=CC(CCCO)=CC(C2CC2)N(Cc2cccc(OC(F)(F)F)c2)C=C1C(=O)OC (stereo not given),1.13,-2.46 (inactive),-1.06 (inactive),-2.24 (inactive),2.82,-2.57 (inactive),0.0386,-0.273,0.749,-0.0353
C#CCN(C/C=C/c1ccccc1)[C@H](CO[Si](C)(C)C(C)(C)C)c1ccccc1,0.21,0.253 (inactive),-0.121 (inactive),0.0066 (inactive),0.433,-0.347 (inactive),-0.264,-0.0154,-0.091,-0.21
CC(C)[C@@H](C(=O)O)n1cc(-c2ccccc2)nn1,0.0283,-0.0149 (inactive),-0.0883 (inactive),-0.244 (inactive),1.19,-1.44 (inactive),-0.0623,0.192,0.938,0.125
COC(=O)[C@@]1(CCS(=O)(=O)c2ccccc2)N=C(c2ccc(OCCCO)cc2)O[C@H]1c1ccccc1N=[N+]=[N-],1.56,0.349 (inactive),-0.238 (inactive),34.6 (active),3.29,0.96 (inactive),-0.0341,0.492,1.09,-0.0968
COCCOC(=O)N1C(=O)[C@@]2(c3cc(C#CCC(C(=O)OC)C(=O)OC)ccc31)[C@H](C(=O)N1CCc3cc(OC)c(OC)cc3C1)[C@H]1C(=O)O[C@H](c3ccccc3)[C@H](c3ccccc3)N1[C@@H]2c1ccc(O)cc1,1.54,0.215 (inactive),0.233 (inactive),0.773 (inactive),1.99,0.204 (inactive),0.0704,1.19,1.08,0.135
NC(=O)NCC#Cc1ccc2c(c1)[C@]1(C(=O)N2)[C@H](C(=O)N2CCCCCCC2)[C@H]2C(=O)O[C@H](c3ccccc3)[C@H](c3ccccc3)N2[C@@H]1c1ccc(O)cc1,1.55,0.463 (inactive),1.06 (inactive),1.47 (inactive),2.56,-0.284 (inactive),1.65,1.85,1.15,0.944
COCCOC(=O)N1C(=O)[C@@]2(c3ccccc31)[C@H](C(=O)N1CCCCCCC1)[C@H]1C(=O)O[C@H](c3ccccc3)[C@H](c3ccccc3)N1[C@@H]2c1ccc(O)cc1,1.53,-1.37 (inactive),-0.268 (inactive),1.63 (inactive),4.37,1.39 (inactive),1.75,1.11,1.09,1.15
COc1ccc(CCNC(=O)[C@@H]2c3ccccc3C(=O)N(CC34CC5CC(CC(C5)C3)C4)[C@H]2c2ccc(CO)cc2)cc1,1.12,-0.543 (inactive),-0.817 (inactive),-0.13 (inactive),2.45,0.573 (inactive),-0.297,1.92,1.06,-0.0828

# — PubChem BioAssay
